Bioassay records (PubChem BioAssay)
Sampled rows, rich in hits. Any-hit rate of the full collection: about 0.77%.
IL-2 act – activators of IL-2; IL-2 activation reporter assay, cell-based qHTS; stimulated with anti-CD3/CD4/CD28 beads; in transgenic mouse T cells; activation, % (series mostly up to about 46 µM); 0.065% of 360,000 active; in the data active = activation above about 50%; inconclusive = mostly about 30% to 49%; also: 0% is about no effect
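Using fluorescent plate cytometry, EGFP and DsRed are detected in transgenic mouse T cells stimulated 18 h at 37 degrees C with antibody-coated beads after 60 min compound pretreatment.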
Vif-A3G inh – inhibitors of Vif-APOBEC3G interaction; Q9HC16; HeLa A3G-eYFP + Vif (tagged APOBEC3G with the HIV-1 protein that degrades it), YFP fluorescence, overnight; Potency, µM (doses to about 46.1 µM), for the others: top-dose activity, negative = active, usual class: inhibitors; 0.076% of 410,000 active; AID 602310; also: potency is read from the fitted curve at half-maximal effect; % is scaled to controls: 0 for no effect and ±100 for the full control effect; nearly all actives have a fitted effect of over 60% in size
Target sequence (Q9HC16 whole entry, looked up): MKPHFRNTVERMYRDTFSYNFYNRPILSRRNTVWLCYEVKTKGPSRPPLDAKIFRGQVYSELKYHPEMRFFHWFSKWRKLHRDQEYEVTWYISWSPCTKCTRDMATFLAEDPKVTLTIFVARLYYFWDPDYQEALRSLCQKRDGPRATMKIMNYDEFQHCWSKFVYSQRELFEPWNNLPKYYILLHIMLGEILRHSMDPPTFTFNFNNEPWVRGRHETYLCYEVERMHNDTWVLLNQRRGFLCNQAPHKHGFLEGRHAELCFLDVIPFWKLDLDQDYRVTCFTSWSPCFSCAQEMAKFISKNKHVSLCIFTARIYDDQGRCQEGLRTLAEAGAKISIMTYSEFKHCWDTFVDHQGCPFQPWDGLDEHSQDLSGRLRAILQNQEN
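HeLa cells stably expressing Vif and C-terminally eYFP-tagged A3G, seeded overnight at 37 deg C, then exposed to compound by pintool overnight at 37 deg C. Rise in yellow fluorescence (Ex 488/Em 500-530, Acumen) marks blocked Vif-driven A3G degradation.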
Vif-APOBEC3F blk – blocks the Vif interaction with APOBEC3F; 0.2% of 390,000 active; Potency, µM (doses to about 46.1 µM), without a hit: at the top dose activity, negative = active; HeLa A3F-eYFP + Vif (tagged APOBEC3F with the HIV-1 protein that degrades it), YFP fluorescence increase; also: potency is read from the fitted curve at half-maximal effect; % of control where 0% means no effect; nearly all actives have a fitted effect of over 65% in size
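Fluorescence increase (Ex 488/Em 500-530) after overnight compound treatment at 37 deg C flags inhibition of Vif-driven A3F-eYFP loss in stable HeLa A3F-eYFP/Vif cells seeded overnight beforehand.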
KAT2A inh – inhibitors of human GCN5L2 histone acetyltransferase | GCN5L2 HAT assay, ThioGlo1 CoA-SH fluorescence | Potency, µM (top dose mostly 58.9 µM), inactives show top-dose activity change, negative = inhibition, actives largely listed as inhibitors | 0.21% of 390,000 active | AID 504327; also: potency is read from the fitted curve at half-maximal effect; % is scaled to controls: 0 for no effect and ±100 for the full control effect
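qHTS, 1536-well. 20nM enzyme, pH 7.5 HEPES/EDTA/Tween-20 buffer; 15 min compound preinc., RT. Start: 75uM H3(1-25), 70uM AcCoA, 50uM ThioGlo1. Read Ex340/Em540 at t=0 (autofluorescence flag) and t=20 min.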
GoLoco inh red – inhibitors of human Gai1-RGS12 GoLoco interaction (red fluorophore); Gai1:RGS12 GoLoco peptide FP, rhodamine, 10 min; 0.44% of 230,000 active; Potency, µM (top dose mostly 61.6 µM), for the others: top-dose activity, negative = inhibition, actives largely listed as inhibitors; P63096; active = well fitted inhibition curve with a large enough effect, not every such curve was filed as active; inactive = no such curve, though single readings can be large or run the other way; also: potency is read from the fitted curve at half-maximal effect; % is scaled to controls: 0 for no effect and ±100 for the full control effect; nearly all actives have a fitted effect of over 30% in size
Target sequence (P63096 whole entry, looked up): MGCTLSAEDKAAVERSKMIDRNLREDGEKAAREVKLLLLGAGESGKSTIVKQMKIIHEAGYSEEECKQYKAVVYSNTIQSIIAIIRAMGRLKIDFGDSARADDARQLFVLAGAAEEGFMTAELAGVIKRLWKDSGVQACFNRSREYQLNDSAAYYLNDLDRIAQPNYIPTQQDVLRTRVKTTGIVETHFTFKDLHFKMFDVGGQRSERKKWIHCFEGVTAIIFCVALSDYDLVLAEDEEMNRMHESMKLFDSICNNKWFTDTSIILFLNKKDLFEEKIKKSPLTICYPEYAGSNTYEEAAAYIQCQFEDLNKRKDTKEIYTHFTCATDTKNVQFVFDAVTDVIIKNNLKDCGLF
PKM2 activator – activators of human pyruvate kinase M2 | P14618 | purified PKM2, Kinase-Glo ATP luminescence, activation; response scale: 0% is enzyme alone, no compound | Potency, µM (top dose mostly 57.5 µM), inactives show top-dose activation, actives largely listed as activators | 0.34% of 260,000 active; also: potency is read from the fitted curve at half-maximal effect; % is scaled to controls: 0 for no effect and ±100 for the full control effect; nearly all actives have a fitted effect of over 55% in size
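Purified hPK-M2 (>95%) run at intermediate activity with 0.1 mM ADP and 0.5 mM PEP in 50 mM imidazole pH 7.2, KCl, MgCl2; 1 h room temperature. ATP formed read by Kinase-Glo luminescence; normalized to uninhibited and no-enzyme controls.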
* hit, by the source's call; i = inactive; u = inconclusive; x = not tested or not shown; [ ] = dose if it differs, or a comment. Unless noted, calls follow the shape of the dose curve; as a rule, active = well fitted curve in the direction sought with a large enough effect; inconclusive = small, poorly fitted or top-dose-only effect, or another doubt; inactive = no such curve, though single readings can be large; an effect the other way counts as inactive or inconclusive.

SMILES	IL-2 act	Vif-A3G inh	Vif-APOBEC3F blk	KAT2A inh	GoLoco inh red	PKM2 activator
O=[N+]([O-])c1ccccc1OCCCn1cnc2ccccc21	1	-8%	5%	-1%	-5%	18µM*
O=C1c2ccccc2C(=O)c2c(O)ccc(O)c21	x	x	x	x	28µM*	x
CCOC(=O)C1=C(Cc2ccc(F)cc2)C(=O)c2ccccc2C1=O	4	u	25µM*	-13%	73%	24%
CC(=O)N1CCN(C(=O)c2ccc3oc(CCCc4ccccc4)nc3c2)CC1	-2	3%	6%	-6%	x	x
c1ccc2nc3c(nc2c1)c1ccccc1n3CCN1CCOCC1	-3	-13%	u	1%	8%	10%
O=C(c1ccco1)N1CCN(C(=O)c2cc(-c3ccccn3)nc3ccccc23)CC1	0	0%	1%	-2%	12%	20µM*
N#Cc1c(C(F)(F)F)cc(-c2ccccc2)nc1SCc1nc(N)nc(N2CCOCC2)n1	8	u	11µM*	3%	12%	-7%
COc1ccc(CCNC(=O)c2c[nH]n3c(=O)c(Cc4ccccc4Cl)c(C)nc23)cc1OC	x	x	x	28µM*	x	x
Cc1cc(C)cc(NC(=O)/C=C/c2ccc([N+](=O)[O-])s2)c1	-3	u	11µM*	18%	13%	1%
O=C(OCCN1C(=O)c2cccc3c(N4CCOCC4)ccc(c23)C1=O)c1ccc(Cl)cc1Cl	9	u	u	-7%	18%	-1%
C=C1c2cccc(O)c2C(O)=C2C(=O)[C@@]3(O)C(O)=C(C(N)=O)C(=O)[C@@H](N(C)C)[C@@H]3[C@@H](O)[C@H]12	x	x	x	3.5µM*	23%[21.6 µM]	x
COc1ccc(CCNC(=O)Cn2ncc3c(=O)oc4ccccc4c32)c(OC)c1	x	-1%	-5%	2%	x	x
O=C(O)c1ccc(Oc2cc(Oc3ccc(C(=O)O)cc3)cc([N+](=O)[O-])c2)cc1	-1	0%	3%	-6%	x	-1%
CCOC(=O)Cc1csc(NC(=O)Cn2cnc3c2c(=O)n(C)c(=O)n3C)n1	1	0%	4%	u	14%	4%
CC(=O)Nc1ccc(S(=O)(=O)NC2=NCN(c3cccc([N+](=O)[O-])c3)CN2)cc1	-3	-4%	5%	1%	x	-4%
CC1CCCCN1C(=O)Cn1cnc2c1c(=O)n(C)c(=O)n2C (centres undefined)	-1	-1%	4%	-3%	3%	3%
O=C1/C(=C\c2ccc(O)c(O)c2)SC(=S)N1Cc1ccccc1	0	22µM*	u	-25%	x	x
Cc1nc2ccccc2nc1N1CCCC1	-3	-1%	-16%	-9%	-3%[14.2 µM]	-5%
Nc1c(/C=C2/C=CC(=O)C(O)=C2)c(=O)nc2sc(CC(=O)N3CCCC3)nn12	0	1%	1%	-21%	x	x
O=C(OCC(=O)N1CCN(C(=O)c2ccco2)CC1)c1cc(-c2ccco2)nc2ccccc12	-1	-1%	1%	u	-2%	16µM*
O=C(O)c1cccc(N/N=C/c2ccc(F)c(F)c2)c1	0	-3%	12%	-10%	-13%	1%
O=C(N/N=C\c1ccc(F)cc1)c1cc(OCC(F)(F)F)ccc1OCC(F)(F)F	-2	0%	-11%	1%	3%	0%
CCc1ccc(NC(=O)c2sc3nc(C)c(C(=O)Nc4ccc(C)cc4C)c(-c4ccco4)c3c2N)cc1	x	-30%	13µM*	-1%	x	x
Cc1noc(NS(=O)(=O)c2ccc(NC(=O)CC(C)C)cc2)c1C	0	-8%	-2%	-3%	x	-1%
O=C(O)c1cccc(CN2C(=O)SC(Nc3cccc4ccccc34)C2=O)c1 (centres undefined)	2	-1%	3%	14µM*	7%	u
SMILES	IL-2 act	Vif-A3G inh	Vif-APOBEC3F blk	KAT2A inh	GoLoco inh red	PKM2 activator
O=C(NCCc1ccccc1F)c1ccc2c(c1)OCCO2	1	5%	1%	-1%	x	-29%
COc1cc(CC(=O)OCC(=O)Nc2ccc(S(=O)(=O)N3CCCC3)cc2)cc(OC)c1OC	2	-2%	-10%	-6%	3%	20µM*
Cc1ccc(S(=O)(=O)n2nc(-c3ccco3)nc2NCc2ccc(N(C)C)cc2)cc1	x	1%	-2%	1%	x	x
COC(=O)Cc1cc(=O)n(-c2ccccc2)[nH]1	-3	-5%	-5%	1%	9%	2%
c1ccc(Oc2cnc3ccccc3n2)cc1	-2	-7%	-3%	-10%	8%	0%
CC[n+]1c(/C=C2\Sc3ccccc3N2C)ccc2cccc(C)c21	160*	-18%	-211%	-3%	85%	-74%
COc1ccc(/C=C/C(=O)c2c(O)cc(C)oc2=O)c(OC)c1	172*	-26%	u	u	134%	-47%
COc1ccc(NC(=O)C/C(C)=N/NC(=O)C(=O)NC2CCCCC2)c(OC)c1	-4	-1%	8%	-7%	5%	-5%
Cc1nc2ccccc2n1Cc1ccccc1	0	0%	14%	-6%	x	0%
Cc1cccc(Nc2nnc(SC/C(O)=C(\C#N)c3nc4ccccc4[nH]3)s2)c1	0	-27%	22µM*	-17%	106%	8%
CCCCN1C(=O)/C(=C/C=C2\Oc3ccccc3N2CC)SC1=S	-57	1.6µM*	i	-1%	120%	0%
Cc1ccc(C(=O)C2=C(O)C(=O)N(Cc3ccco3)C2c2cccc(Cl)c2)o1 (centres undefined)	-1	0%	-4%	-11%	x	2%
Cn1cc(S(=O)(=O)c2ccccc2)c(=O)c2cc(Cl)ccc21	1	-1%	4%	3%	x	x
O=C(COc1ccc2c(c1)oc(=O)c1ccccc12)N[C@@H](Cc1c[nH]c2ccccc12)C(=O)O	0	4%	2%	25µM*	x	5%
N=c1n(CC(=O)c2ccc([N+](=O)[O-])cc2)c2ccccc2n1Cc1ccccc1	9	u	13µM*	-1%	11%	-10%
Cc1ccc(-c2nn(-c3cccc(F)c3)cc2CN2CCN(c3ccccn3)CC2)o1	0	1%	-10%	-4%	-18%	16µM*
Cc1ccc(C(=O)NCC(=O)Nc2ccncc2)cc1C	-2	-1%	1%	-17%	x	1%
Cc1nn(C(C)C(=O)NC2CCC(C)CC2)c(=O)c2cc3sccc3n12 (centres undefined)	x	6%	-5%	-1%	x	x
CSc1ccc(S(=O)(=O)N2CCC(C(=O)NCc3ccco3)CC2)cc1	1	-1%	-25%	-11%	x	10µM*
